Consider eight compounds from PubChem BioAssay (NCI).

This is part of a sample that, as a whole, favours compounds with a hit. Of some 79,000 tested, about 15% had one in any assay. Values without a mark were called inactive. Calls of active or inactive are those of the source. Rule as the data show it: active = growth inhibition above about 70%; inactive = the rest.

The experiment can be described thus: NCI Yeast Anticancer Drug Screen. Data for the rad14 strain (AID 159).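 Also: 0% = growth of vehicle-treated control cultures.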 The note with it: S. cerevisiae rad14 strain growth inhibition, active compounds read high. How it is done:
Growth inhibition of yeast strains with defined genetic alterations is measured as a screen for potential anti-cancer activity. Selected strains with alterations in DNA damage repair or cell cycle control were exposed to compounds and growth inhibition was measured relative to vehicle treated controls. The strain used in this assay is rad14

Take `CCN(CC)CCBr`: the growth inhibition is, setting by setting: (at 1.2 µM) -1%; (at 3.7 µM) -1%; (at 11.0 µM) -1%; (at 33.0 µM) -1%; (at 100.0 µM) 7%.
As for `O=[N+]([O-])O.[NH-]C1CCCCC1[NH-].[NH-]C1CCCCC1[NH-].[NH-]C1CCCCC1[NH-].[OH-].[OH-].[OH-].[Pt+4].[Pt+4].[Pt+4]` (stereo not given), the growth inhibition was -5% (at 1.2 µM); -16% (at 3.7 µM); -33% (at 11.0 µM); -5% (at 33.0 µM); -10% (at 100.0 µM).
With `O=C1c2ccc3ccccc3c2CCC1N1CCCCC1` (stereo not given), the growth inhibition by setting is: (at 1.2 µM) 14%; (at 3.7 µM) 33%; (at 11.0 µM) 50%; (at 33.0 µM) 97% (active); (at 100.0 µM) 98% (active).
For the compound `Nc1nc(-c2ccccc2)c(-c2ccccc2)[se]1`, the growth inhibition is, setting by setting: (at 1.2 µM) 5%; (at 3.7 µM) 3%; (at 11.0 µM) 4%; (at 33.0 µM) 13%; (at 100.0 µM) 28%.
On the same counts, the results for `COC(=O)C1=C(C(=O)OC)SC2(S1)C(C(=O)OC)=C(C(=O)OC)Sc1c2ssc1=O` are 27%, 30%, 80% (active), 99% (active) and 92% (active).
Consider `CCOC(=O)C1C2c3ccccc3C(c3ccccc32)C1C(=O)OCC` (stereo not given), for which the growth inhibition (at 1.2 µM) is 5%; the growth inhibition (at 3.7 µM) was 7%; the growth inhibition (at 11.0 µM) was 12%; the growth inhibition (at 33.0 µM) is 16%; the growth inhibition (at 100.0 µM) is 90% (active).
For the compound `CCCCCNC(=O)c1c(O)[nH]c(=S)[nH]c1=O`, the growth inhibition is 16% (at 1.2 µM); 64% (at 3.7 µM); 91% (active) (at 11.0 µM); 96% (active) (at 33.0 µM); 96% (active) (at 100.0 µM).
On to `O=C(Nc1cc(Cl)ccc1Cl)C(Cl)(Cl)Cl`, for which the growth inhibition was 3% (at 1.2 µM); 6% (at 3.7 µM); 13% (at 11.0 µM); 21% (at 33.0 µM); 30% (at 100.0 µM).
